Several values for one entry are separate records, joined by “and”; a condition that tells them apart may be missing. Identical values can stand only once. Like-named read-outs stand apart in the source and are kept apart here.

One assay relates to ULK2. The settings on record: concentration: 1 μM, replicates: in singlicate, n = 1.
In a further assay the test system is ULK3. The settings on record: concentration: 1 μM, replicates: in singlicate, n = 1.
In another assay the test system is T1, VEGFR2.
T1 construct: gene KDR
The conditions noted are these: concentration: 1 μM, replicates: in singlicate, n = 1.

The test system of a further assay is T2, VPS34.
T2 construct: gene PIK3C3
The conditions noted are these: concentration: 1 μM, replicates: in singlicate, n = 1.

The next assay has as its system VRK2. The conditions noted are these: concentration: 1 μM, replicates: in singlicate, n = 1.
For a further assay, the system named is WEE1. The settings on record: concentration: 1 μM, replicates: in singlicate; n = 1.
The next assay relates to WEE2. The settings on record: concentration: 1 μM, replicates: in singlicate, n = 1.
The subject of a further assay is WNK1. The settings on record: concentration: 1 μM, replicates: in singlicate, n = 1.
For another assay, the system named is WNK2. The conditions noted are these: concentration: 1 μM, replicates: in singlicate, n = 1.
A further assay relates to WNK3. The conditions noted are these: concentration: 1 μM, replicates: in singlicate, n = 1.
In a further assay the test system is WNK4. The conditions noted are these: concentration: 1 μM, replicates: in singlicate; n = 1.
In the next assay the test system is T3, YANK1.
T3 construct: gene STK32A
The settings on record: concentration: 1 μM, replicates: in singlicate, n = 1.

The subject of the next assay is T4, YANK2.
T4 construct: gene STK32B
The conditions noted are these: concentration: 1 μM, replicates: in singlicate, n = 1.

For the next assay, the system named is T5, YANK3.
T5 construct: gene STK32C
The settings on record: concentration: 1 μM, replicates: in singlicate, n = 1.

The test system of a further assay is T6, YES.
T6 construct: gene YES1
The settings on record: concentration: 1 μM, replicates: in singlicate; n = 1.

A further assay concerns T7, YSK1.
T7 construct: gene STK25
The settings on record: concentration: 1 μM, replicates: in singlicate; n = 1.

The subject of a further assay is T8, YSK4.
T8 construct: gene MAP3K19
The conditions noted are these: concentration: 1 μM, replicates: in singlicate, n = 1.

In a further assay the test system is ZAK. The settings on record: concentration: 1 μM, replicates: in singlicate, n = 1.
The next assay has as its system ZAP70. The settings on record: concentration: 1 μM, replicates: in singlicate, n = 1.
The subject of the next assay is T9, p38-alpha.
T9 construct: gene MAPK14
The conditions noted are these: concentration: 1 μM, replicates: in singlicate, n = 1.
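Further: KINOMEscan kinase panel screen.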

For the compound `CS(=O)(=O)CCNCc1ccc(-c2ccc3ncnc(Nc4ccc(OCc5ccccc5)c(Cl)c4)c3c2)o1.Cl` [GW574783], the “%Inh” value came out at 0% with ULK2; 0% with ULK3; 0% with VEGFR2; 18% in the assay with VPS34; 42% in the assay on VRK2; 12% in the assay with WEE1. The “%Inh” value with WEE2 is on record as 19%; in the assay with WNK1 it was 11%; with WNK2, 10%; in the assay on WNK3, 29%; in the assay with WNK4 it was 22%; with YANK1, 0%. In addition, the “%Inh” value with YANK2 was 24%; in the assay with YANK3, 8%; in the assay on YES, 1%; in the assay with YSK1, 0%; with YSK4, 2%; with ZAK it was 0%. Besides, the “%Inh” value in the assay with ZAP70 and in the assay on p38-alpha was 0% throughout.

As to `CCCc1ccc(S(=O)(=O)NC2CCN(c3ccnc(Nc4ccc(OC)cc4)n3)C2)cc1` (stereo not drawn) [GSK1379737], the “%Inh” value in the assay with ULK2 was determined as 0%; with ULK3, 7%; in the assay with VEGFR2, 0%; in the assay on VPS34 it was 36%; with VRK2 it was 4%; in the assay with WEE1, 12%. Moreover, the “%Inh” value in the assay on WEE2 stood at 0%; in the assay on WNK1, 8%; in the assay on WNK2 it was 0%; in the assay with WNK3, 38%; in the assay with WNK4, 45%; in the assay with YANK1, 0%. The “%Inh” value with YANK2 is on record as 0%; in the assay on YANK3, 16%; in the assay with YES, 5%; in the assay with YSK1, 0%; with YSK4, 30%; with ZAK, 8%. The “%Inh” value in the assay on ZAP70 came to 0%; in the assay on p38-alpha, 10%.

Turning to `N#Cc1ccc(Oc2ccc(Nc3ncnc4cc[nH]c34)cc2Cl)cc1`, the “%Inh” value with ULK2 is 34%; with ULK3, 30%; in the assay with VEGFR2 it was 12%; in the assay with VPS34 it was 0%; with VRK2, 3%; with WEE1, 28%. For the same compound, the “%Inh” value in the assay with WEE2 stood at 8%; with WNK1, 0%; in the assay on WNK2, 7%; with WNK3, 0%; in the assay with WNK4, 19%; in the assay on YANK1, 19%. In addition, the “%Inh” value in the assay on YANK2 is listed as 22%; in the assay with YANK3 it was 0%; in the assay on YES, 0%; in the assay on YSK1, 0%; with YSK4, 20%; in the assay on ZAK it was 18%. Besides, the “%Inh” value in the assay on ZAP70 is given as 0%; in the assay with p38-alpha it was 19%.

Consider `Cn1ccc2ncnc(Nc3ccc(Oc4cccc(Cl)c4)c(Cl)c3)c21`, for which the “%Inh” value is 31% in the assay with ULK2; 38% in the assay with ULK3; 0% with VEGFR2; 52% in the assay on VPS34; 0% in the assay with VRK2; 0% in the assay on WEE1. The “%Inh” value with WEE2 is 34%; in the assay with WNK1 it was 0%; in the assay on WNK2, 31%; in the assay on WNK3, 0%; with WNK4 it was 34%; with YANK1, 0%. Moreover, the “%Inh” value with YANK2 is recorded as 14%; with YANK3 it was 17%; in the assay with YES, 0%; in the assay on YSK1, 0%; in the assay on YSK4, 11%; in the assay with ZAK it was 30%. Also, the “%Inh” value in the assay on ZAP70 amounted to 0%; with p38-alpha, 17%.

`OCCOCCn1ccc2ncnc(Nc3ccc(Oc4cccc(Cl)c4)c(Cl)c3)c21`: the “%Inh” value was determined as 0% in the assay with ULK2; 0% with ULK3; 0% with VEGFR2; 0% with VPS34; 46% in the assay on VRK2; 0% with WEE1. Further, the “%Inh” value with WEE2, with WNK1, in the assay with WNK2, in the assay with WNK3, with WNK4 and with YANK1 was 0% throughout. Further, the “%Inh” value with YANK2, with YANK3, in the assay with YES, with YSK1, in the assay with YSK4 and with ZAK was 0% throughout. For the same compound, the “%Inh” value in the assay with ZAP70 and in the assay on p38-alpha was 0% throughout.

Consider `O=c1cc(N2CCOCC2)nc2n(Cc3cccc(Cl)c3)ccn12` [GSK2296823], for which the “%Inh” value is 0% in the assay with ULK2; 11% in the assay on ULK3; 6% in the assay on VEGFR2; 93.3% in the assay with VPS34; 2% in the assay with VRK2; 0% with WEE1. Further, the “%Inh” value with WEE2 is 13%; in the assay with WNK1, 5%; in the assay with WNK2 it was 0%; in the assay with WNK3, 3%; in the assay on WNK4, 0%; in the assay with YANK1, 0%. In addition, the “%Inh” value with YANK2 was 0%; with YANK3, 18%; in the assay with YES it was 23%; with YSK1, 10%; with YSK4 it was 19%; with ZAK, 0%. The “%Inh” value with ZAP70 and in the assay with p38-alpha was 0% in each case.

On to `O=C(Nc1ccccc1)Nc1ccc(Oc2ccc3nccn3n2)cc1`, for which the “%Inh” value in the assay on ULK2 amounted to 0%; with ULK3, 2%; in the assay with VPS34, 14%; with VRK2, 0%; with WEE1, 3%; in the assay on WEE2 it was 13%. The “%Inh” value in the assay with WNK1, with WNK2, with WNK3, in the assay on WNK4, with YANK1 and in the assay with YANK2 was 0% throughout. For the same compound, the “%Inh” value with YANK3 amounted to 0%; in the assay on YES it was 11%; with YSK1, 0%; in the assay with YSK4, 0%; in the assay on ZAK, 4%; with ZAP70, 0%. Also, the “%Inh” value in the assay on p38-alpha stood at 0%.

For the compound `COc1ccc(-c2nc3n(c2-c2ccncc2)CCC3)cc1` [SKF-104493], the “%Inh” value is 13% and 0% in the assay with ULK2 (1 µM); 13% and 0% with ULK3 (1 µM); 15% and 0% with VEGFR2 (1 µM); 28% and 20% in the assay on VPS34 (1 µM); 7% and 0% in the assay on VRK2 (1 µM); 0% in the assay on WEE1. Moreover, the “%Inh” value in the assay on WEE2 (1 µM) is 13% and 0%; with WNK1 (1 µM), 27% and 0%; in the assay on WNK2 (1 µM), 0% and 21%; with WNK3 (1 µM), 33% and 16%; in the assay on WNK4 it was 17%; in the assay on YANK1 (1 µM), 0% and 10%. In addition, the “%Inh” value in the assay with YANK2 (1 µM) is 13% and 0%; with YANK3 (1 µM), 0% and 4%; in the assay with YES, 0%; with YSK1, 0%; in the assay with YSK4 (1 µM) it was 0% and 100%; in the assay on ZAK (1 µM) it was 0% and 8%. For the same compound, the “%Inh” value was 0% and 8% with ZAP70 (1 µM); 80% and 97.8% with p38-alpha (1 µM).
